# Experimental data reported in PubChem BioAssay (NCI).
# About 83,000 compounds went through this panel and 20% of them were active in at least one assay; those are over-represented in the sample as a whole.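 Testing used 96-well plates and a 48-hour single-concentration exposure. Example: -40 means 40% of the starting cells died.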 Calls of active or inactive are those of the source. How the source made its calls: active means growth percent below 10; inactive means the rest.
# Tested on: DU-145 prostate
# Assay: NCI-60 one-dose screen, 48 h (100 = growth as untreated, 0 = no growth, -100 = all killed)
# Details: 10 µM unless noted
row,SMILES,growth
1,CCN1C(=O)N(CC)C2C1NN=c1s/c(=C\c3ccccc3F)c(=O)n12 (stereo not given),2.54% (active)
2,O=C(CSC(=S)n1cnnc1)NC(=O)c1ccccc1,105% (inactive)
3,CC(=O)n1nc(C(=O)OC(C)(C)c2ccccc2)c2ccccc21,111% (inactive)
4,Oc1c(I)cc(I)cc1CNCc1ccccn1,49.9% (inactive)
5,COc1ccc(C(=O)Nc2cccc(-c3cc(=O)c4c(OC)c(OC)c(OC)cc4o3)c2)cc1,56.5% (inactive)
6,COc1ccccc1NC(=O)N=Nc1c(O)[nH]c2ccccc12,102% (inactive)
7,O=C(CSc1nnc(-c2cnccn2)n1-c1ccccc1)c1ccc(Cl)cc1,105% (inactive)
8,COc1ccc(/C=C(\C#N)n2nnc3ccc(Cl)cc32)cc1,64.5% (inactive)
9,Cc1ccc(C[P+](c2ccccc2)(c2ccccc2)c2ccccc2)cc1,7.44% (active)
10,COc1ccc2[nH]c(C(=O)N3CCN(C(=O)OCc4ccc5c(Cl)cc(Cl)c(O)c5n4)CC3)cc2c1,-88.6% (active)
11,COc1ccc(C(=O)/C=C/c2c(C(F)(F)F)nc3ccccn23)cc1OC,4.16% (active)
12,Cn1c(=O)c2nc(/C=C/c3ccccc3)c(=O)[nH]c2n(C)c1=S,113% (inactive)
13,Cc1c[n+](Cc2ccc3ccccc3c2)cn1Cc1ccc2ccccc2c1,37.1% (inactive)
14,O=C1/C(=C/c2ccccc2O)CC/C1=C\c1ccccc1O,46.1% (inactive)
15,N#Cc1ccc2c(c1)C(=O)c1c-2n(CCCN)c(=O)c2cc([N+](=O)[O-])ccc12,-100% (active)
16,CCCCCCCCCCCCCCCCOCCCOP(=O)(O)C1CCCN(O)C1=O (stereo not given),24.6% (inactive)
17,CCOC(=O)C#Cc1c(C(=O)OCC)nnn1Cc1ccc([N+](=O)[O-])cc1,10.4% (inactive)
18,CCN1C(=S)N(c2ccccc2)C2NC(=S)N(/N=C/C=C/c3ccccc3OC)C21 (stereo not given),7.01% (active)
19,CCOc1nc(-c2ccccc2)cc2c(O)c(C(=O)N/N=C/c3ccccc3)[nH]c(=O)c12,115% (inactive)
20,CCNCCNc1cc(-c2ccc(C(F)(F)F)cc2)c(C#N)c2nc3ccccc3n12,-95.1% (active)

row,SMILES,growth
1,NC(N)=NCCCCCNc1noc(Cc2c[nH]c3cc(Br)ccc23)n1,92.8% (inactive)
2,Cc1c(O)cc(-c2cnc(Nc3ccccc3)s2)c(O)c1C,105% (inactive)
3,CCCCCCCCCc1ccc(OCCOCCOCCOCCOCCOCCOCCOCCOCCO)cc1,31.5% (inactive)
4,CCOC(=O)C1=C(N)Oc2c(sc3c(F)cccc23)C1c1ccc(O)cc1 (stereo not given),66.8% (inactive)
5,CCOC(=O)c1cc(C)n(-c2ccc(C(=O)O)cc2)c1C,7.16% (active)
6,O=c1[nH]c(-c2ccccc2)nc2sc3cc(O)ccc3c12,83.6% (inactive)
7,CCc1ccccc1-n1c(-c2ccc(OC)cc2)cc(-c2ccc(OC)cc2)c(C#N)c1=O,98.6% (inactive)
8,COC(=O)C1Cc2ccccc2CN1C(=O)c1ccc2c(c1)Cc1ccccc1-2 (stereo not given),59.8% [50 µM] (inactive)
9,COc1cccc(/C=C2\COc3ccc(O)c(O)c3C2=O)c1,4.84% (active)
10,CCCCn1c(=O)[nH]c(N)c([C@@H]2c3c([nH]c(=O)n(CCCC)c3=O)Oc3ccc4ccccc4c32)c1=O,47.5% (inactive)
11,COc1cc2c(c(OC)c1OC)CCC(c1cccc(NC(=O)c3ccc(Br)cc3)c1)O2 (stereo not given),87.9% (inactive)
12,NC(=O)C(=O)c1ccccc1NC=O,106% (inactive)
13,NC(=O)c1cc(I)ccc1NC(=O)/C=C/c1ccccc1,-7.97% (active)
14,O=[N+]([O-])c1ccc(O)cc1Br,103% (inactive)
15,COc1ccc(OC)c(Nc2nnc(-c3ccc(O)c(OC)c3)o2)c1,51.4% (inactive)
16,C=CCn1c(C)nc2ccc(Nc3nc(Nc4ccc5nc(C)n(CC=C)c5c4)c4ccccc4n3)cc21,-67.6% (active)
17,Cn1c(=O)cc2c3c(c(NCCCO)ccc31)C(=O)c1ccccc1-2,45.4% (inactive)
18,O=S(=O)(c1ccccc1)n1cc2c(c1)-c1nc(Nc3ncccn3)sc1CC2,34.6% (inactive)
19,O=S(=O)(NCCCNc1nccc(-c2c(-c3ccc(F)c(O)c3)nc3sccn23)n1)c1ccccc1,69% (inactive)
20,C=C(C)[C@@H]1CC[C@]2(C(=O)O)CC[C@]3(C)[C@H](CC[C@@H]4[C@@]5(C)CCC(NC(=O)c6cccc(OC(C)=O)c6OC(C)=O)C(C)(C)[C@@H]5CC[C@]43C)[C@@H]12 (stereo not given in full),21.3% (inactive)
